Source: PubChem BioAssay (National Center for Advancing Translational Sciences (NCATS))
MmCpn inh: Inhibitors of TCP-1 ring complex (TRiC) of Methanococcus maripaludis (MmCpn): qHTS | AID 504842, 2011 | Chaperonin Mm-Cpn (Methanococcus maripaludis) | purified Mm-Cpn ATPase, ADP Transcreener TR-FRET | Potency, µM (doses to about 76.9 µM), for inactives: at the top dose activity, negative = inhibition, usual class: inhibitors | 330,000 tested, 0.031% active; also: potency is read from the fitted curve at half-maximal effect; % is scaled to controls: 0 for no effect and ±100 for the full control effect; nearly all actives have a fitted effect of over 80% in size
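Measured: ADP formation by purified Mm-CPN. Conditions: 25 nM protein, 10 uM ATP, Tris pH 7.4 with Mg2+, K+ and DTT, 37°C for 30 min. Detection: Transcreener HTRF after 30 min at room temperature.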
IDH1 R132H inh: qHTS for Inhibitors of mutant isocitrate dehydrogenase 1 (IDH1): qHTS; Isocitrate dehydrogenase [NADP] cytoplasmic (Homo sapiens), O75874; IDH1-R132H enzyme, NADPH consumption, diaphorase/resazurin fluorescence; Potency, µM (series often up to 76.6 µM), for inactives: at the top dose activity change, negative = inhibition, usual class: inhibitors; 390,000 tested, 0.093% active; AID 602179, 2012; also: potency is read from the fitted curve at half-maximal effect; % is scaled to controls: 0 for no effect and ±100 for the full control effect; nearly all actives have a fitted effect of over 65% in size
Target sequence (O75874 whole entry R132H, stated change not applied): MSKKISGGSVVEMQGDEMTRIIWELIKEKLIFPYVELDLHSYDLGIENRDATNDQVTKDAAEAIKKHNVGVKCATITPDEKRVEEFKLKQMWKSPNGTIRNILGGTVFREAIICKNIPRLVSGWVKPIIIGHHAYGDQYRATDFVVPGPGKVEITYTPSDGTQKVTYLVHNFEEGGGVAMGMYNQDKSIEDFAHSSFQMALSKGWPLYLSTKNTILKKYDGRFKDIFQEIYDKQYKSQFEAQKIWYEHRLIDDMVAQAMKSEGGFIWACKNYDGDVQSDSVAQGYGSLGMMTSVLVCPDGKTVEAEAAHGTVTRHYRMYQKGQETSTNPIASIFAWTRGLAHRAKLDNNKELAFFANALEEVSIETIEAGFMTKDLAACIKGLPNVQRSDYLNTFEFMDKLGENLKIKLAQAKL
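IDH1-R132H (0.5 ug/mL) preincubated 30 min with compound, then NADPH (0.016 mM) and alpha-KG (2 mM) added; 80 min at RT, pH 7.5. Remaining NADPH coupled via diaphorase/resazurin to fluorescence (540/590 nm); concentration-response curves normalized to no-enzyme control.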
CCT modulator: High-Throughput Screening for Modulators of Cytosolic Chaperonin Activity; purified chaperonin ATPase assay, HTRF ADP detection, 30 min; 360,000 tested, 0.3% active; activity change, % (no concentration beside the values), hits read low; in the data active = activity change below about -30%; also: % is scaled to controls: 0 for no effect and ±100 for the full control effect
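TRiC (40 or 20 nM final, by batch activity) in 30 mM Tris pH 7.4, 100 mM KCl, 5 mM MgCl2, 1 mM DTT was treated with compound at 76 uM single dose, then 10 uM ATP, 30 min at 37 °C. ADP was read by HTRF Transcreener.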
GRP78 ERSR act: qHTS for Inducers of the Endoplasmic Reticulum Stress Response (ERSR) in Human Glioma: qHTS; U87-MG GRP78 promoter luciferase reporter, 16 h; Potency, µM, without a hit: at the highest dose activation, most hits filed as activators; 420,000 tested, 0.02% active; AID 602332, 2012; also: potency is read from the fitted curve at half-maximal effect; series mostly up to about 76 µM; % of control where 0% means no effect; nearly all actives have a fitted effect of over 35% in size
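Stably transfected U87-MG human glioma cells carrying a GRP78-based luminescent sensor were seeded at 1000 cells/well, pin-dosed with compounds and incubated 16 h. Luciferase reagent was then added, and end-point luminescence was read after 10 min at room temperature.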
Akt phos inh: HTS Assay for Inhibitors of Akt Phophorylation: Primary Screen; Neuro2A IGF-stimulated pAkt S473 HTRF, 20 min; active compounds read low; activity change, % for hits at 50 µM; 360,000 tested, 0.32% active; AID 651550, 2012; in the data active = activity change below about -80%; inconclusive = mostly about -51% to -80%; also: % is scaled to controls: 0 for no effect and ±100 for the full control effect
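Neuro2A cells in DMEM with 0.5% FBS, overnight at 37 deg C, given compound at single 50 µM final, then IGF (6 nM final) for 20 min at 37 deg C. Lysed; phospho-Akt Ser473 by HTRF after 24 h, 665/615 ratio.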
GLS inhibitor: qHTS for Inhibitors of Glutaminase (GLS) | AID 624170, 2012 | Glutaminase kidney isoform, mitochondrial (Homo sapiens), O94925 | Potency, µM (doses to about 45.5 µM), inactives show at the highest dose activity change, negative = inhibition, hits mostly inhibitors | GLS enzymatic activity, qHTS titration | 410,000 tested, 0.21% active; also: potency is read from the fitted curve at half-maximal effect; % is scaled to controls: 0 for no effect and ±100 for the full control effect
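Glutamate formation by hKGA was monitored fluorometrically using coupled glutamate oxidase, HRP and Amplex Red. Substrate was added as 1 mM L-glutamine solution; incubation was 30 min at RT after an initial read.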
* hit, by the source's call. An excerpt weighted towards active compounds, which were near 0.85% of everything screened. Unless noted, calls follow the shape of the dose curve; as a rule, active = well fitted curve in the direction sought with a large enough effect; inconclusive = small, poorly fitted or top-dose-only effect, or another doubt; inactive = no such curve, though single readings can be large; an effect the other way counts as inactive or inconclusive.

How did CCOC(=O)Nc1nc(C)c(C(=O)N(C)C)s1 do in these assays?
MmCpn inh: 0.1%; IDH1 R132H inh: 2.4%; CCT modulator: 2.0; GRP78 ERSR act: -5.0%; Akt phos inh: inactive; GLS inhibitor: -0.8%

Results for COC(=O)C(C)Oc1cc(OC(C)C(=O)OC)c2c(-c3ccccc3)cc(=O)oc2c1 (configuration not stated) ?
MmCpn inh: -0.7%; IDH1 R132H inh: 6.2%; CCT modulator: 2.5; GRP78 ERSR act: 31.6µM*; Akt phos inh: inactive; GLS inhibitor: -7.5%

How did O=C(c1cccnc1)N1CCc2ccccc2C1 do in these assays?
MmCpn inh: 56.2µM*; IDH1 R132H inh: 6.2%; CCT modulator: 0.1; GRP78 ERSR act: -3.1%; Akt phos inh: inactive; GLS inhibitor: -3.2%

Results for Cc1cc(-c2ccnc(-n3ncc(C(=O)NCC4COCCO4)c3C)n2)c(C)s1 (configuration not stated) ?
GRP78 ERSR act: 12.1%

What do the screens show for `CCOc1cc(S(=O)(=O)NCc2ccc(OC)cc2)c(OCC)cc1-n1cnnn1`?
MmCpn inh: -0.2%; IDH1 R132H inh: 5.1%; CCT modulator: 0.0; GRP78 ERSR act: -4.4%; Akt phos inh: -92.3%*; GLS inhibitor: 9.0%

Results for COCC(=O)Nc1cc(C(=O)N2CCc3c([nH]c4ccccc34)C2)cc2nc(-c3ccccc3)n(C)c12 ?
GRP78 ERSR act: -2.5%

How did O=C(NCCN1Cc2ccccc2OC(c2ccsc2)C1)c1cncs1 (configuration not stated) do in these assays?
GRP78 ERSR act: -2.2%

Results for CC(=Nc1ccccc1)C1=C(O)C(Cc2cccc(F)c2)NC1=O (configuration not stated) ?
IDH1 R132H inh: -4.6%; CCT modulator: -3.5; GRP78 ERSR act: 6.3%; Akt phos inh: inactive; GLS inhibitor: -1.6%

Results for COc1cccc2ccc(CN3CCC4(CC3)c3ccccc3[C@@H](NC(=O)c3ccccc3)[C@@H]4O)nc12 ?
GRP78 ERSR act: -3.6%

Results for COCCNC(=O)CSc1nc2ccccc2c(=O)n1CCCC(=O)NCc1ccccc1 ?
MmCpn inh: 1.4%; IDH1 R132H inh: 0.6%; CCT modulator: -75.0*; GRP78 ERSR act: -4.7%; Akt phos inh: inactive; GLS inhibitor: 1.2%

How did CNc1n[nH]c(=S)s1 do in these assays?
MmCpn inh: 2.8%; IDH1 R132H inh: 4.2%; CCT modulator: 3.4; GRP78 ERSR act: -1.6%; Akt phos inh: inactive; GLS inhibitor: 14.1µM*

How did Cc1cc(C)n(CC(O)Cn2c3ccccc3c3ccccc32)n1 (configuration not stated) do in these assays?
MmCpn inh: inconclusive; IDH1 R132H inh: 9.4%; CCT modulator: -2.3; GRP78 ERSR act: -6.0%; Akt phos inh: inactive; GLS inhibitor: -9.3%

What do the screens show for `O=C(CSc1nc2ccccc2o1)Nc1nncs1`?
MmCpn inh: 1.7%; IDH1 R132H inh: -2.0%; CCT modulator: -2.3; GRP78 ERSR act: -0.8%; Akt phos inh: -116.0%*; GLS inhibitor: 5.4%

How did CC1CCCN(CCCNC(=O)c2nn(C)c3c2CS(=O)(=O)c2ccccc2-3)C1 (configuration not stated) do in these assays?
MmCpn inh: -1.8%; IDH1 R132H inh: 7.1%; CCT modulator: -76.3*; GRP78 ERSR act: -4.2%; GLS inhibitor: -3.0%

How did C[C@H]1C[C@H]2[C@@H]3CCC4=CC(=O)C=C[C@]4(C)[C@@]3(F)[C@@H](O)C[C@]2(C)[C@@]1(O)C(=O)CO do in these assays?
IDH1 R132H inh: -3.9%; CCT modulator: -0.1; GRP78 ERSR act: -2.8%; Akt phos inh: inactive; GLS inhibitor: -3.1%

What do the screens show for `COc1cccc(-c2nc3cc(SC)ccc3cc2CN(C(=O)c2csc(C)n2)C2CC2)c1`?
GRP78 ERSR act: -7.2%

How did O=C(O)c1cccc(-n2sc3ccccc3c2=O)c1 do in these assays?
MmCpn inh: -3.3%; IDH1 R132H inh: -13.2%; CCT modulator: -0.8; GRP78 ERSR act: -1.8%; Akt phos inh: inactive; GLS inhibitor: 8.91µM*

How did COc1cc(/C=C2\SC(c3ccc(C)cc3)=NC2=O)cc(OC)c1OC do in these assays?
MmCpn inh: -1.2%; IDH1 R132H inh: -0.5%; CCT modulator: -64.0*; GRP78 ERSR act: -2.6%; Akt phos inh: inactive; GLS inhibitor: -6.9%

How did CCN(CC)CCCN1C(=O)C(O)=C(C(=O)c2cc3ccccc3o2)C1c1ccccn1 (configuration not stated) do in these assays?
MmCpn inh: -16.2%; IDH1 R132H inh: 0.7%; CCT modulator: -4.2; GRP78 ERSR act: -4.6%; Akt phos inh: -94.6%*; GLS inhibitor: 7.3%

How did Cc1occc1C(=O)N(Cc1nc(-c2ccccc2)no1)C(C)C do in these assays?
MmCpn inh: -2.9%; IDH1 R132H inh: 8.5%; CCT modulator: -72.2*; GRP78 ERSR act: -3.4%; GLS inhibitor: 0.5%

What do the screens show for `CC1=C(C(=O)Nc2ccccc2)C(c2cccs2)n2nnnc2N1` (configuration not stated)?
MmCpn inh: -2.5%; IDH1 R132H inh: 3.9%; CCT modulator: -1.4; GRP78 ERSR act: -2.0%; Akt phos inh: -95.7%*; GLS inhibitor: 21.0%

What do the screens show for `Cc1ccc(C)c(CN2C[C@H](Sc3ccccn3)C[C@H]2C(=O)Nc2ccc3sc(C)nc3c2)c1`?
GRP78 ERSR act: -3.0%

Results for COc1cccc(C2(CC(=O)N3CCC(c4nc5ccc(F)cc5[nH]4)CC3)CC(=O)N(C)C2=O)c1 (configuration not stated) ?
GRP78 ERSR act: -5.8%

How did CCOC(=O)c1nnn(-c2nonc2N)c1-c1ccc(OC)cc1 do in these assays?
MmCpn inh: -5.7%; IDH1 R132H inh: 8.0%; CCT modulator: -0.2; GRP78 ERSR act: -4.5%; Akt phos inh: -109.6%*; GLS inhibitor: 4.8%

What do the screens show for `CC(C)C(NS(C)(=O)=O)c1nnc2n1CCN(Cc1ccc3cccnc3c1)CC2` (configuration not stated)?
GRP78 ERSR act: -4.8%

Results for CCOC(=O)N1CCN(c2nc(CN3CCCCC3CCO)nc3c(C)cccc23)CC1 (configuration not stated) ?
GRP78 ERSR act: -5.9%
